# Compound activity from PubChem.
# Shiga inhibitor: blocks Shiga toxin action in Vero cells; Vero cells, Shiga toxin protein synthesis inhibition reporter; inhibition, % at 38.7 µM; 9.2% of 290,000 active; in the data active means inhibition mostly above about 28%, no sharp cut-off; inactive means mostly below about 43%; further: 0% is about no effect
# Tb PYK inh: T. brucei pyruvate kinase inhibition | TbPYK enzyme, Kinase-Glo Plus ATP luminescence, 45 min | 0.12% of 410,000 active | Q57TT1 | Potency, µM (series often up to 76.8 µM), for inactives: at the top dose activity, negative = inhibition, actives largely listed as inhibitors; further: potency means the concentration at half of the fitted maximal effect; on the % scale 0 is the no-effect control and ±100 the full control effect; nearly all actives have a fitted effect of over 50% in size
#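 ADP (130 uM final) triggers the TbPYK reaction after compound addition; incubation is 45 min at room temperature. Kinase-Glo Plus is then added and luminescence imaged. Normalized data are fitted to concentration-effect curves.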
# LmPK inhibitor: LmPK (Leishmania mexicana) enzyme inhibition | Q27686 | purified LmPK, Kinase-Glo ATP luminescence, 1 h | Potency, µM (series often up to 57.5 µM), for inactives: at the highest dose activity change, negative = inhibition, hits mostly inhibitors | 0.37% of 290,000 active; further: potency means the concentration at half of the fitted maximal effect; on the % scale 0 is the no-effect control and ±100 the full control effect
#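 0.1 nM LmPK, 0.5 mM PEP, 0.1 mM ADP; 50 mM imidazole pH 7.2, 7 mM MgCl2, 50 mM KCl; 1 h RT. Kinase-Glo luminescence readout, normalized to no-enzyme (full inhibition) and uninhibited wells.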
# Giardia FBPA inh: blocks Giardia fructose-bisphosphate aldolase activity. AID 2451. Potency, µM (highest dose often 59.6 µM), without a hit: top-dose activity, negative = inhibition, usual class: inhibitors. purified Giardia FBPA. 0.71% of 290,000 active; further: potency means the concentration at half of the fitted maximal effect; on the % scale 0 is the no-effect control and ±100 the full control effect; nearly all actives have a fitted effect of over 55% in size
# Target sequence (A8B2U2 whole entry, looked up): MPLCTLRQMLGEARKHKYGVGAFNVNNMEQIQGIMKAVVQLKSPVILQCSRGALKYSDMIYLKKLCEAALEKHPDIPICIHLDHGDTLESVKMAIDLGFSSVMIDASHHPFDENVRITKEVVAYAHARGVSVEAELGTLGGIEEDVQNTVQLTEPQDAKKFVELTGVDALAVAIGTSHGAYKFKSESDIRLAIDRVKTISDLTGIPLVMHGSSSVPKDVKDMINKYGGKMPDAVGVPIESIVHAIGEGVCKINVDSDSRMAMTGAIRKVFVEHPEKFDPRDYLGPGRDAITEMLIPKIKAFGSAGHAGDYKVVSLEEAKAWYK
#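 Giardia FBPA (40 nM reagent) was preincubated 10 min at RT with compound (up to 57.5 uM final), then substrate plus GAPDH/TPI/NAD/arsenate coupling system with diaphorase/resazurin was added; resorufin fluorescence (525/598 nm) was read after 20 min.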
# RE007 growth inh: less growth of the S. pombe RE007 Vpr strain. Potency, µM (top dose mostly 92.2 µM), without a hit: at the top dose activity change, negative = less growth, most hits filed as inhibitors. 0.21% of 360,000 active. S. pombe RE007 Vpr strain, BacTiter-Glo ATP luminescence, 24 h; active means well fitted falling curve with a large enough effect; inconclusive means small, poorly fitted or top-dose-only effect; inactive means no such curve, though single readings can be large or run the other way; further: potency means the concentration at half of the fitted maximal effect; on the % scale 0 is the no-effect control and ±100 the full control effect; nearly all actives have a fitted effect of over 50% in size
#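 Fission yeast RE007 carrying one integrated HIV-1 vpr copy, seeded at OD 0.01 in PMG+AL medium with 23 nL pinned compound. Grown 24 h at 30 degrees; viability read by BacTiter-Glo luminescence after 5 min.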
# Cycloheximide cs: counter-screen hit for Shiga toxin inhibitors, cycloheximide | max response, % | 12% of 300,000 active | cell reporter, cycloheximide protein synthesis inhibition counterscreen | AID 2314; in the data active means max response mostly above about 13%, no sharp cut-off; inactive means mostly below about 14%; further: read at 38.3 µM for the half of the compounds with a filed dose; 0% is about no effect
# * marks the source's active call; other numbers are inactive results; ? = inconclusive; nt = no result shown; + = active, no number; [ ] = another dose, or the depositor's remark. This is one part of a sample in which hits are shown more often than they occur. Unless noted, the call rests on the fitted dose curve; in most records, active means well fitted curve in the direction sought with a large enough effect; inconclusive means small, poorly fitted or top-dose-only effect, or another doubt; inactive means no such curve, though single readings can be large; an effect the other way counts as inactive or inconclusive.
SMILES,Shiga inhibitor,Tb PYK inh,LmPK inhibitor,Giardia FBPA inh,RE007 growth inh,Cycloheximide cs
Cc1cc(C)n(-c2nnc(Nc3ccc(C)c(C)c3)c3ccccc23)n1,nt,-12%,nt,nt,nt,nt
COc1ccc(NC(=O)c2cc3c(=O)n(Cc4cccnc4)ccc3nc2C)cc1Cl,nt,6%,nt,nt,nt,nt
Cc1ccc(NC(=O)c2ccncc2)cc1[N+](=O)[O-],16,-5%,2%,1%,nt,19*
Cc1ccn2cc(-c3ccc(NC(=O)c4ccco4)cc3)nc2c1,+,-6%,-14%,-2%,-12%,43*
Cc1ccc2c(c1)/C(=N/O)CCS2,-3,-20%,9%,-6%,-3%,-3
Fc1ccc(-n2ncc3c(SCc4cccnc4)ncnc32)cc1,23,-8%,-2%,3%,5%,20*
CN(c1cccc(NC(=O)CSc2ccc(Cl)cc2)c1)S(C)(=O)=O,3,-3%,0%,0%,7%,-1
O=C(N/N=C1\CC2CC=CC12)c1ccccc1Cl (stereo not drawn),85*,1%,2%,3%,-7%,21*
COc1ccc(C2=NN(Cc3ccccc3)C3C(=O)NC(=O)C23)cc1 (stereo not drawn),40,1%,-1%,-4%,-7%,20*
CC(=O)Nc1cccc(-c2ccnc3c2CC(C)(C(=O)NCC2CC2)O3)c1 (stereo not drawn),nt,-1%,nt,nt,-6%,nt
C[C@H](NC(=O)c1ccccc1)C(=O)OCC(=O)Nc1ccc(Cl)cn1,nt,-11%,nt,nt,5%,nt
COCC(C)N=C1NN=C(c2c[nH]c3ccccc23)CS1 (stereo not drawn),53*,-6%,0%,2%,4%,64*
O=C(Nc1ccccc1)C(O)C(O)C(=O)Nc1ccccc1 (stereo not drawn),-13,-3%,-1%,4%,-5%,-2
Cc1ccc2oc(C(=O)NCCCN3CCOCC3)c(C)c2c1,71*,3%,-7%,-7%,-14%,44*
CCOC(=O)c1c(C)oc2c1c(C(c1cccnc1)N1CCOCC1)c(O)c1ccccc12 (stereo not drawn),123*,2%,3%,?,9%,49*
OC(c1ccccc1)(c1ccccc1)c1nccc2ccccc12,nt,-1%,nt,nt,18%,nt
COc1ccc(C(C(=O)NC2CCCCC2)N(C(=O)CCl)c2cccc(Cl)c2)cc1 (stereo not drawn),10,-2%,0%,0%,-9%,5
Cc1cc(C)cc(NC(=O)c2ccccc2CC[N+](=O)[O-])c1,13,-3%,3%,2%,-14%,6
O=C(O)C(Cc1ccccc1[N+](=O)[O-])N1C(=O)c2ccccc2C1=O (stereo not drawn),nt,-3%,nt,nt,-7%,nt
CC1=C(C(=O)Nc2ccccn2)C(c2ccccc2Cl)NC(=S)N1 (stereo not drawn),100*,-3%,-5%,-3%,4%,40*
CCCCn1cnc2c(oc3nc4c(cc32)CCCC4)c1=O,46,-2%,-10%,-1%,-20%,26*
O=C(Nc1ccccc1)N1CCCc2ccccc21,26*,6%,3%,-4%,-17%,13
NC(=O)N/N=C/c1cn(-c2ccccc2)nc1-c1cccs1,51*,-4%,-22%,-3%,?,36*
COc1ccc(/C=C/c2ccccc2)cc1[C@H]1[C@@H]2C=CCC[C@@]2(C)C(=O)N1Cc1ccccc1,44*,2%,-6%,1%,-9%,20*
CN(C)S(=O)(=O)c1cccc(NC(=O)c2c[nH]c3ccccc23)c1,64*,0%,-2%,-2%,13%,16*
SMILES,Shiga inhibitor,Tb PYK inh,LmPK inhibitor,Giardia FBPA inh,RE007 growth inh,Cycloheximide cs
O=C(CCN1C(=O)C2CC=CCC2C1=O)Nc1ccc(S(=O)(=O)N2CCCCC2)cc1 (stereo not drawn),nt,-3%,nt,nt,-8%,nt
Cc1cccc(NC(=O)c2ccc(S(=O)(=O)N(C)C)cc2)c1,41,-1%,5%,0%,-2%,16*
C[C@H](CN1CCCC1)C(=O)c1ccc(C(F)(F)F)cc1,nt,0%,nt,nt,nt,nt
S=C(NCCC1=CCCCC1)NCc1ccco1,47*,1%,1%,-5%,0%,23*
CCOc1ccc(C(=O)c2cn(CC(=O)Nc3ccc(F)c(F)c3)c3cc4c(cc3c2=O)OCCO4)cc1,nt,6%,nt,nt,nt,nt
COCCN(C(=O)Nc1ccc(F)cc1F)c1nc2ccccc2s1,48*,3%,-2%,8%,-14%,34*
O=c1c(CN2CCN(c3ccccn3)CC2)coc2ccccc12,87*,2%,-4%,-22%,-14%,66*
COc1cc(C(N)=O)ccc1OCc1ccccc1,85,0%,-1%,-1%,-14%,24
O=C(Cc1cccs1)N/N=C/C=C/c1ccccc1,59*,11%,5%,-1%,-7%,25*
CCC(C)(C)NC(=O)CN(Cc1ccco1)C(=O)CCC(=O)Nc1nccs1,-10,-1%,3%,19%,-2%,3
COc1ccc(-c2csc(NC(=S)NC(=O)/C=C/c3ccco3)n2)cc1OC,-7,-5%,0%,-7%,6%,-1
Cc1ccc(C(=O)Nc2ccc(SC(F)F)cc2)s1,109*,-8%,2%,-19%,-4%,51*
Cc1noc(C)c1C(=O)N1CCC2(CC1)CCN(c1ccccn1)CC2,nt,6%,nt,3%,nt,nt
CN(C)CCCNC(=O)c1cc(C(=O)c2cccc(Cl)c2Cl)c[nH]1,-12,4%,-2%,7%,0%,-9
CCOc1ccccc1CNS(=O)(=O)c1ccc(-c2coc(C)n2)cc1,nt,-1%,nt,nt,nt,nt
N#Cc1ccc(NC(=O)COC(=O)CSc2nnc(-c3ccc(Cl)cc3)o2)cc1,-7,-7%,0%,0%,6%,0
O=C(Nc1ccc(C(=O)N2CCCCC2)cc1)[C@H]1O[C@@H](n2ccc(=O)[nH]c2=O)[C@H](O)[C@@H]1O,nt,1%,nt,nt,7%,nt
CC(C)NC(=S)NC(=O)c1ccc(-c2ccccc2)cc1,26*,-1%,-2%,2%,-11%,11
Cc1ccc(S(=O)(=O)Nc2ccc3cn[nH]c3c2)cc1,nt,2%,nt,nt,5%,nt
Cc1cc(/C=c2\sc3nc4ccccc4n3c2=O)c(C)n1-c1ccc(C(=O)O)cc1,6,-4%,-4%,-12%,0%,9
Cc1ccc(S(=O)(=O)CCc2nc3ccccc3s2)cc1,20,-4%,-3%,-1%,-26%,5
Cc1cccc(C)c1NC(=O)C(c1ccccc1)N1CCN(C/C=C/c2ccccc2)CC1 (stereo not drawn),nt,3%,nt,nt,-9%,nt
CCOc1ccc(NC(=O)Cn2nnc(C(=O)NCc3ccc4c(c3)OCO4)c2N)cc1,-3,3%,1%,-3%,3%,2
Cc1cc(C(=O)Nc2ccc(F)cc2C)cs1,31,4%,-6%,nt,-13%,-4
CC(Sc1ccccc1)C(=O)NCC(c1ccco1)N1CCCCC1 (stereo not drawn),nt,-7%,nt,nt,-23%,nt
CC1C(=O)N(S(=O)(=O)c2ccc([N+](=O)[O-])cc2)[C@H]1c1ccc2ccccc2c1 (stereo partly drawn),23,nt,nt,10%,nt,9
